Measurements taken from PubChem BioAssay AID540359 (Broad Institute, 2011).
Measured potencies and affinities stand elsewhere. The source made the active and inactive calls. No rule for the calls is given here.

Target: UDP-galactopyranose mutase (Mycobacterium tuberculosis (strain ATCC 25618 / H37Rv)) (UniProt P9WIQ1)
Experiment: UDP galactopyranose mutase inhibitors, Mycobacterium tuberculosis, cherry pick dose confirmation (AID 540359)
Details: purified UGM enzyme, plate reader activity; series mostly up to 50 µM

Sequence of UDP-galactopyranose mutase (Mycobacterium tuberculosis (strain ATCC 25618 / H37Rv)) (P9WIQ1 whole entry, looked up): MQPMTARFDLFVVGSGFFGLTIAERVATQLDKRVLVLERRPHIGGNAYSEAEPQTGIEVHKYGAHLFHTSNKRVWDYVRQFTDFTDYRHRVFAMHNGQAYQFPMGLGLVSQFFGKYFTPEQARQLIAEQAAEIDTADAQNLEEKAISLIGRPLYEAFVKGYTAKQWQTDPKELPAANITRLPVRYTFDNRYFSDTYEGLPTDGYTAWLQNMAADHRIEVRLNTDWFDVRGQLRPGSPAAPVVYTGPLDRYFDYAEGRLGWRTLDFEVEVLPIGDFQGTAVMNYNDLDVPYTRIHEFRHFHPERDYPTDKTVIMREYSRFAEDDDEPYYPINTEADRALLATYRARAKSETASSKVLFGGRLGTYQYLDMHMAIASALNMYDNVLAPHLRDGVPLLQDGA

| SMILES | outcome |
| --- | --- |
| O=C(COC(=O)CN1C(=O)NC2(CCCC2)C1=O)NCc1ccc(Cl)cc1Cl | inactive |
| CCOC(=O)c1c(C)nc2ccccc2c1C | inactive |
| O=C(O)c1ccccc1C(=O)OCCCCOC(=O)c1ccccc1C(=O)O | inactive |
| Cc1ccc(NC(=O)/C(C#N)=C/c2ccc(C)s2)c(C)c1 | inactive |
| CC(N)=Nc1ccc([N+](=O)[O-])cc1 | inactive |
| Cc1c(N=C2N=C(NC(=O)c3ccc(F)cc3)c3ccccc32)c(=O)n(-c2ccccc2)n1C | inactive |
| COc1ccccc1N1CCN(C2CCCN(C(=O)CCC(=O)N(C)C)C2)CC1 (configuration not stated) | inactive |
| COc1ccc(-c2cc(=O)[nH]c3ccccc23)cc1 | inactive |
| Cn1nc(C(=O)Nc2cc(Cl)ccc2N2CCCC2)c2ccccc2c1=O | inactive |
| COc1ccc(-n2c(O)c(/C=C3\C=Nc4ccc(Br)cc43)c(=O)[nH]c2=O)cc1 | inactive |
| O=C(Cc1cccs1)Nc1cc(SCCO)cc([N+](=O)[O-])c1 | inactive |
| CC(C)OC(=O)CC(=O)c1sc2nc3c(cc2c1N)CN(C)CC3 | inactive |
| COc1ccc(N=Cc2c(O)n(-c3cccc(C)n3)c(=O)c3ccccc23)c(OC)c1 | inactive |
| COc1ccc(C(=O)NCC(=O)N2CCN(C(=O)c3ccco3)CC2)cc1[N+](=O)[O-] | inactive |
| CCN(C(=O)COC(=O)c1cc(Cl)ccc1OC)c1c(N)n(Cc2ccccc2)c(=O)[nH]c1=O | inactive |
| COc1ccc(CCn2c(=N)c(S(=O)(=O)c3ccc(C)cc3)cc3c(=O)n4ccccc4nc32)cc1 | inactive |
| Cc1ccc(-c2nc3sc(C#N)c(N)n3c(=O)c2C#N)cc1 | inactive |
